# ChEMBL document CHEMBL4888484, “Replenishing the malaria drug discovery pipeline: Screening and hit evaluation of the MMV Hit Generation Library 1 (HGL1) against asexual blood stage Plasmodium falciparum ,using a nano luciferase reporter read-out” (2022)
# Where “and” joins values, the source holds several entries; their conditions need not be identical. Equal values may be shown once. Hit rate of the full screen: of about 4,800 compounds, about 410 (8.5%) showed an effect of 50% or more. This is one part of a sample in which strong results are shown more often than they occur.
# System: Plasmodium falciparum
# Test: Confirmatory screen in NF54 pLDH assay, in single point, at 2uM, 72h
# Assay type: functional, Erythrocyte
# Settings: timepoint 72 hour
SMILES,% Inhibition [%],% Inhibition (2 µM)
CC(C)COc1ccc(/C(N)=N/O)cc1,-20,–
Cc1ccc(S(=O)(=O)N(CC(=O)N[C@@H](C)c2ccccc2)c2cccc(Br)c2)cc1,11,–
O=C(Nc1ccccc1)C(=O)Nc1ccc2ncc(Cl)n2c1,7,–
COc1cc(CNCCN2CCOCC2)ccc1OCc1ccc(C)cc1,10,–
COc1ccc(Cl)cc1C(=O)N(C1CCOCC1)[C@H]1CCCN(S(C)(=O)=O)C1,-12,–
CCn1ncc(NC(=O)c2cc(-c3ccccc3)on2)c1C,-19,–
COC1CCCC1NC(=O)Nc1ncc(Br)cc1C (stereo not given),79,–
COCc1cc2nn(CC(=O)Nc3ccc(F)c(F)c3)c(=O)n2c(-c2ccccc2)n1,-15,–
Cc1ccccc1N1CCN(C(=O)c2ccc3ncccc3c2)CC1,9,–
CN(C)c1ccc(-c2nc(C(F)(F)F)cc(C(F)(F)C(F)(F)F)n2)cc1,5,–
Cc1ccc(C2c3ccsc3CCN2CCC(=O)N2CCN(C(=O)Cc3cccs3)C(C)C2)cc1 (stereo not given),26,–
O=C(/N=C(/c1ccccc1)N1CCCCC1)C(F)(F)C(F)(F)C(F)(F)C(F)(F)C(F)(F)C(F)(F)F,–,1% and 0%
C[C@]1(C(=O)O)Nc2ccccc2-c2nc(=O)c(-c3ccccc3)nn21,9,–
COc1ccc(NC(=O)N2C[C@@H]3C[C@H](NS(=O)(=O)c4ccccc4)[C@H]2C3)c(C)c1,3,–
Cc1ccc2c(c1)CCCN2S(=O)(=O)c1ccc2ccccc2c1,-7,–
CCC(C#N)(CC)c1nc(-c2cc(N)nc3ccccc23)no1,8,–
COc1ccc(CCc2nc(NC(=O)c3[nH]nc4c3CCC4)n[nH]2)cc1,-15,–
Cc1cc(CS(=O)(=O)[C@@H](C)C(=O)NCC(C)C)on1,12,–
Cc1ccc(CCNC(=O)c2ccc(-c3nc(CS(=O)(=O)c4ccc(C)cc4)c(C)o3)cc2)cc1,-23,–
C=CCNC(=O)CCC(=O)NCc1ccco1,13,–
CNCc1cc(OC)c(OC)cc1Cl,11,–
CC(C)c1ccc(NC(=O)CCC(=O)N2CCc3ccccc3C2)cc1,9,–

SMILES,% Inhibition [%],% Inhibition (2 µM)
NC1CC(NCCc2cccc3cccnc23)c2ccccc21 (stereo not given),36,–
O=C1OC2(c3ccccc31)C(c1ccccc1)CC(=O)N2Cc1ccccc1 (stereo not given),-21,–
Cc1sc(NC(N)=O)nc1Cc1ccccc1,10,–
OC(CNC1CCCNc2ccccc21)c1ccc(Cl)s1 (stereo not given),51,–
Cc1ccc(S(=O)(=O)Nc2c(S(=O)(=O)c3ccccc3)c3nc4ccccc4nc3n2CCc2ccccc2)cc1,100,–
Cc1cc(-c2cncc(CN3CCCCC3)c2)ccc1F,8,–
O=C(NCCN1CCCC1)c1cc2n(n1)CCN(Cc1cccc(F)c1)C2=O,-27,–
Cc1cc(Br)ccc1CNC(=O)CN1CCCCC1=O,13,–
Cc1cc(N2C[C@H]3CC[C@@H](C2)[C@H]3N(C)C)nc(Nc2cccc(O)c2)n1,86,–
CC(=O)c1ccc(N2CCN(C(=O)c3nn[nH]c3Nc3ccc(C)c(C)c3)CC2)cc1,8,–
O=S1(=O)CCC(NCCC2CCCO2)c2cc(F)c(F)cc21 (stereo not given),-1,–
Clc1cc(CN2CC[C@@]3(CCCOC3)C2)ccc1OCCN1CCOCC1,11,–
Cc1cccc(C)c1NC(=O)c1cc(-c2cccc3ccccc23)[nH]n1,11,–
COc1cccc(NC(=O)N2C[C@@H]3C[C@H](NS(C)(=O)=O)[C@H]2C3)c1,8,–
CCC(CC)C(=O)Nc1cccc(O)c1,7,–
C#CCN(CCCc1ccccc1C)[C@H]1CCS(=O)(=O)C1,-23,–
c1ccc(Oc2ccc(-c3csc4nc5ccccc5n34)cc2)cc1,5,–
O=C(Nc1onc2c1CCC2)c1ccc2ccccc2c1,41,–
O=C(Nc1ccc2c(c1)OCO2)c1c(-c2ccc(Cl)cc2)nc2n1CCS2(=O)=O,6,–
CCn1c(=O)c(N2CCC(C(=O)NCCCc3ccccc3)CC2)nc2cccnc21,-22,–
O=S(=O)(Cc1cc(Cl)cc(Cl)c1)NCCCCn1ccnc1,-11,–
O=C(Nc1cccc(Cl)c1)Nc1cccc(-c2cnc3n2CCC3)c1,75,–

SMILES,% Inhibition [%],% Inhibition (2 µM)
CCn1cc(S(=O)(=O)N(C)Cc2nn(CC)cc2Cl)cn1,8,–
CCN(CC)CC(O)COc1c(Br)cc(C(C)(C)c2cc(Br)c(OCC(O)CN(CC)CC)c(Br)c2)cc1Br (stereo not given),99,–
COc1ccc(NS(=O)(=O)c2ccc(NC(=O)CN(c3ccc(F)cc3)S(C)(=O)=O)cc2)cc1,12,–
O=S(=O)(NC1CC(c2ccc(F)c(Cl)c2)C1)C1CC1 (stereo not given),7,–
CCOC(=O)c1oc(NC(=O)OC(C)(C)C)nc1C(F)(F)F,5,–
COc1ccc(-c2cc(C(=O)NC3CCN(C(C)C)CC3)c3ccccc3n2)cc1OC,-18,–
CCOC(=O)CCn1cc(F)c(=O)[nH]c1=O,66,–
CCOc1ccc2ccccc2c1C(=O)Nc1cc(C)nn1-c1nc2c(c(=O)[nH]1)CCC2,91,–
O=C(CN1C(=O)COc2ccccc21)N1CCC[C@H](c2nc3ccccc3s2)C1,-13,–
CC(C)C1(C)CC(=O)N(C(C(=O)O)c2ccccc2)C1=O (stereo not given),-6,–
Cc1ccc(N2C(=O)c3ccccc3[C@H]2Nc2nc(C)cs2)nc1,-16,–
Cc1ccc(C2C(C(=O)N3CCC(C)CC3)CCC(=O)N2C)cc1 (stereo not given),-1,–
COc1ccc(CNC(=O)Nc2ccc3c(c2)N(C(=O)c2ccccc2)CCC3)cc1OC,11,–
CCn1c(=O)c(N2CCC[C@H](C(=O)NCc3cccc(C)c3)C2)nc2ccccc21,14,–
Cc1nc(CNS(=O)(=O)Cc2ccc(F)c(Cl)c2)sc1C,3,–
O=C(Cn1cnc2cc3c(cc21)OCCCO3)Nc1ccc(F)cc1,13,–
CCCn1nnc(N(C(=O)c2cc(Br)cc(C)c2OC)C(=O)c2cc(Br)cc(C)c2OC)n1,0,–
c1ccc(-c2noc(-c3ccc(NC4CCCCC4)nn3)n2)cc1,60,–
Cn1cc(C(=O)c2nc(-c3ccccc3Cl)no2)cn1,-5,–
Oc1csc(Cc2nc(C(F)(F)F)cs2)n1,-4,–
CCOc1ccc(-[n+]2cc(-c3ccccc3)n3c2CCC3)cc1,70,–
